Measurements reported in PubChem BioAssay AID1851 (National Center for Advancing Translational Sciences (NCATS), 2009).
Hit rate of the full screen: of about 16,000 compounds, about 5,100 (32%) were called active. Roughly 25% stayed inconclusive and do not appear here. Some of the results follow. Values without a mark were called inactive. Calls follow the shape of the dose curve; as a rule, active = well fitted curve in the direction sought with a large enough effect; inconclusive = small, poorly fitted or top-dose-only effect, or effect the other way; inactive = no such curve, though single readings can be large or run the other way.

molecular target: Cytochrome P450 3A4 (Homo sapiens) (UniProt P08684); assay: Cytochrome panel assay with activity outcomes; conditions: recombinant CYP, pro-luciferin dealkylation, luminescence, p450-cyp3a4; series mostly up to 57.1 µM
% is scaled to controls: 0 for no effect and ±100 for the full control effect.

Sequence of Cytochrome P450 3A4 (Homo sapiens) (P08684 whole entry, looked up): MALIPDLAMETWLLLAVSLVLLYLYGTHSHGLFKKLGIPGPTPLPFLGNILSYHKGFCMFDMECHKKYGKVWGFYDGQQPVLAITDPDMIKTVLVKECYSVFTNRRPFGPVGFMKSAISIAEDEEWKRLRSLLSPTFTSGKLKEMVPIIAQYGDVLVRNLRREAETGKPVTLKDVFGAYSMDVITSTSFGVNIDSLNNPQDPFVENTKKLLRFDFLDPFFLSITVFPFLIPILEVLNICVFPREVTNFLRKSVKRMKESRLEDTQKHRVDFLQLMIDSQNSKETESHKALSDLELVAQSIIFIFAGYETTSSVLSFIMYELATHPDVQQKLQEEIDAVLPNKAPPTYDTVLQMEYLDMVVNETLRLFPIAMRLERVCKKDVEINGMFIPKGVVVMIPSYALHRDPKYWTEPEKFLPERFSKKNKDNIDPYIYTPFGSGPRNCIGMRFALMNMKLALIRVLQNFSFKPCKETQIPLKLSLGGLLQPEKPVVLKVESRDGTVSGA

| SMILES | AC50 | activity, negative = inhibition |
| --- | --- | --- |
| CCc1cccc2nc3c(c([Si](C)(C)C)c12)Cn1c-3cccc1=O | 12.6 µM (active) |  |
| COc1cc(OC)nc(NC(C)=O)n1 | inactive |  |
| Cc1cc2cc3c(C)cc(=O)oc3c(C)c2o1 | 3.98 µM (active) |  |
| COCCn1c(=O)c(-c2cc(F)cc(F)c2)nc2cnc(Oc3ccc(OC)cc3)nc21 | 3.16 µM (active) |  |
| Clc1cccc(Cl)c1NC1=NCCN1 | inactive |  |
| CC(=O)Nc1ccc(NC(=O)c2ccccc2CC[N+](=O)[O-])cc1 | 1.78 µM (active) |  |
| COc1ccc(-c2nnn(CC(=O)NCCc3c[nH]c4ccccc34)n2)cc1OC | 8.91 µM (active) |  |
| CN1CCN(NC(=O)c2ccccc2F)CC1 | inactive |  |
| O=C(c1csnn1)N1CCC2(CC1)CCN(c1ccccn1)CC2 | inactive |  |
| COCC(=O)N1CCC[C@@]2(CCN(C(=O)Nc3ccccc3)C2)C1 | inactive |  |
| NC(=O)c1ccc(NC(=O)C2CCCO2)cc1 (stereo unspecified) | inactive |  |
| COCCNC(=O)c1ccc2c(c1)nc(C)n2-c1cc(OC)c(OC)c(OC)c1 | inactive |  |
| NC(N)=N/N=C\c1ccc(C2CCNCC2)cc1 |  | -4.2% [at 11.4 µM] |
| CCN(CC)C(=O)C1=C(C)NC(=S)NC1c1cn(-c2ccccc2)nc1-c1ccc(Cl)cc1 (stereo unspecified) | 7.08 µM (active) |  |
| Nc1c(-c2ccccc2)cnn1-c1cccc([N+](=O)[O-])c1 | 14.1 µM (active) |  |
| COc1ccccc1CN1CCC2(CC1)CCN(C(=O)c1cccn1C)CC2 | inactive |  |
| c1ccc(CSc2nnc(-c3sccc3-n3cccc3)o2)cc1 | 15.8 µM (active) |  |
| O=C(NCc1cccc(C(F)(F)F)c1)c1cc(Cl)cc(Cl)c1 | 14.1 µM (active) |  |
| COC(Cc1nnc(SC)n1-c1ccc(Cl)cc1)OC | inactive |  |
| COCCn1c(=O)c(-c2cccc(C#N)c2)nc2cnc(OCc3ccccc3)nc21 | 10 µM (active) |  |
| O=c1c(-c2cc(F)cc(F)c2)nc2cnc(N3CCOCC3)nc2n1C[C@H]1CCCO1 | inactive |  |
| COCC(C)NCc1cccc([N+](=O)[O-])c1 (stereo unspecified) | inactive |  |
| CO[C@H]1COC(=O)CCC[C@@H](C)[C@H](OC)COC(=O)[C@@H](C)NC(=O)C/C=C\[C@@H]1C |  | -24.2% [at 11.4 µM] |
| O=C(CN1CCCCC1)Nc1cccc([N+](=O)[O-])c1 | inactive |  |

| SMILES | AC50 | activity, negative = inhibition |
| --- | --- | --- |
| O=C(Nc1ccc2oc(-c3ccccc3F)nc2c1)c1ccc2c(c1)OCCO2 | 3.16 µM (active) |  |
| Cc1ccc(-c2nc3c(=O)n(C)c4ccccc4c3o2)cc1 | 7.08 µM (active) |  |
| NC[C@@H]1O[C@H](O[C@@H]2[C@H](O[C@@H]3O[C@H](CO)[C@@H](COC[C@H]4O[C@@H](CN)[C@@H](O)[C@@H](O)[C@@H]4N)[C@@H]3O)[C@@H](O)[C@@H](N)C[C@H]2N)[C@@H](N)[C@H](O)[C@@H]1O |  | -8.73% [at 25.6 µM] |
| CCC/C=C(\CCC)C(NC(=O)OCC(C)C)c1ccc(C(=O)OC)cc1 (stereo unspecified) | 12.6 µM (active) |  |
| COc1cccc(-c2nc(CS(=O)(=O)CC(=O)NCCCOC(C)C)c(C)o2)c1 | 7.94 µM (active) |  |
| COc1ccc(C(=O)NC2CCN(C(=S)Nc3cccc(C)c3)CC2)cc1 | 15.8 µM (active) |  |
| Cc1cc(C)n2c(SCC(=O)N(C)C3CCS(=O)(=O)C3)nnc2n1 (stereo unspecified) | inactive |  |
| Cc1ccc(CCN2CC(C(=O)NC3CCCC3)CC2=O)cc1 (stereo unspecified) | 15.8 µM (active) |  |
| CCSC(=N)N | inactive |  |
| COc1ccc(-c2ccc(=N)n(CCCC(=O)O)n2)cc1 | inactive |  |
| COc1ccc(O[C@H]2C=C[C@@H](c3ccccc3)O[C@H]2CO/N=C2/c3cc(OC)ccc3O[C@@H](c3cccc(OC)c3)[C@H]2O)cc1 | 3.16 µM (active) |  |
| Cc1cc(C)c(C#N)c(Oc2ccc(F)cc2)n1 | 8.91 µM (active) |  |
| C[C@@]1(C(=O)O)CCC[C@@H]1C(=O)O |  | -5.72% [at 11.4 µM] |
| CN(Cc1ccco1)c1nc(-c2ccoc2)nc2ccccc12 | 25.1 µM (active) |  |
| Cc1ccc(S(=O)(=O)N[C@H](CN)C(=O)O)cc1 |  | -20.1% [at 11.4 µM] |
| CCCN(CCC)C(=O)[C@@H](CCC(=O)O)NC(=O)c1ccccc1 | inactive |  |
| CS(=O)(=O)Nc1cccc(-c2nc(NCCN3CCOCC3)c3ccccc3n2)c1 | 15.8 µM (active) |  |
| CN1CCC(n2[nH]c(-c3ccccc3)c(Cc3ccccc3)c2=O)CC1 | 3.98 µM (active) |  |
| Cc1ncc([N+](=O)[O-])n1CC(=O)NCc1ccccc1 | inactive |  |
| Clc1ccc(-c2nnc(-c3ccccc3)c(N3CCSCC3)n2)cc1 | inactive |  |
| Cc1ccc(/C=N\NC(=O)c2cc(OCC(F)(F)F)ccc2OCC(F)(F)F)cc1 | inactive |  |
| CCc1cc(C(c2ccccc2OC)N2CCOCC2)c(NC(=O)c2ccccc2)s1 (stereo unspecified) | 4.47 µM (active) |  |
| O=C(OCC#CCSc1nnc(-c2cccc3ccccc23)o1)c1ccco1 | 7.94 µM (active) |  |
| CN(C)C(=O)c1ccc(-c2nc(NC3CCNCC3)c3ccccc3n2)cc1 | inactive |  |

| SMILES | AC50 | activity, negative = inhibition |
| --- | --- | --- |
| CCc1c2c(nc3cccc(OC)c13)OC(CC)C2 (stereo unspecified) | inactive |  |
| CCOC(=O)N/N=C1/C[C@@H](O)[C@@H](O)[C@@H]2[C@@H]3C(=O)N([C@@H](C)c4ccccc4)C(=O)[C@H]3CC[C@@H]12 |  | -20.9% [at 11.4 µM] |
| C[C@@H](CCc1ccccc1)NC[C@H](O)c1ccc(O)c(C(N)=O)c1 | inactive |  |
| O=C(c1c[nH]c(=O)n(-c2ccccc2)c1=O)N1CCc2ccccc21 | inactive |  |
| CN(C)CCNCCN |  | -3.91% [at 11.4 µM] |
| CN1C(=C2C(=O)OC(C)(C)OC2=O)Sc2ccccc21 | inactive |  |
| O=C(Cn1ccc(=O)[nH]c1=O)Nc1ccc(C(=O)O)c(O)c1 |  | -4.95% [at 11.4 µM] |
| O=c1c(-c2ccccc2)nc2cnc(N3CCOCC3)nc2n1Cc1cccs1 | inactive |  |
| O=C(Nc1ccccc1C(=O)NCCc1ccccc1)c1ccco1 | 14.1 µM (active) |  |
| O=C(/C=C/c1ccc(Cl)cc1)NCCSc1ccccc1 | inactive |  |
| CCn1c(SCc2ccc(C#N)cc2)nnc1-c1ccc(S(=O)(=O)N2CCCCC2)cc1 | inactive |  |
| COC(=O)[C@@]1(Cc2ccc(F)cc2)[C@H]2c3cc(C(=O)N4CCCC4)n(Cc4c(CO)[nH]cc(C)c4=O)c3C[C@H]2CN1C(=O)c1ccccc1 | 2 µM (active) |  |
| O=C(Nc1cccc(F)c1)N1CCC2(CC1)CCN(C(=O)c1csnn1)CC2 | inactive |  |
| CCOC(=O)C(=CNCC(=O)O)C(=O)OCC | inactive |  |
| COC(=O)c1cc(Br)c(=O)n(CCc2ccc(O)cc2)c1 | 15.8 µM (active) |  |
| O=C(COc1ccc([N+](=O)[O-])cc1)NN=C1CCCC1 | 25.1 µM (active) |  |
| O=C1[C@H]2[C@H]3[C@H](O)[C@H](O)C/C(=N/OC[C@@H](O)COCc4ccco4)[C@@H]3CC[C@@H]2C(=O)N1Cc1ccccc1 | 3.16 µM (active) |  |
| COC(=O)c1ccc(OCC2c3cc(OC)c(OC)cc3CCN2C(=O)C2CC2)cc1 (stereo unspecified) | 17.8 µM (active) |  |
| CCCc1cc2c(n1Cc1ccc(OC)cc1)C(C)C1CN(C(=O)c3ccccc3)C(C)(C(=O)OC)C21 (stereo unspecified) | 3.16 µM (active) |  |
| CC(C)[C@@H]1NC(=O)[C@H](CCCCN)NC(=O)[C@H](Cc2c[nH]c3ccccc23)NC(=O)[C@H](Cc2ccc(O)cc2)NC(=O)[C@H](C)N(C)C(=O)[C@H](Cc2ccccc2)NC1=O | 3.98 µM (active) |  |
| COc1ccc2[nH]cc(CCNc3cc(-c4ccccc4C(F)(F)F)ncn3)c2c1 | 5.01 µM (active) |  |
| CS(=O)(=O)Nc1cccc(-c2nc(NCc3cccnc3)c3ccccc3n2)c1 | 2 µM (active) |  |
| CCOc1ccccc1NC(=O)CN1CCC(NC(=O)c2ccccc2)CC1 | inactive |  |
| CS(=O)(=O)Nc1cccc(-c2cncnc2-n2ccnc2)c1 | 7.94 µM (active) |  |

| SMILES | AC50 | activity, negative = inhibition |
| --- | --- | --- |
| COc1ccc(-c2nc3cnc(Nc4ccccc4)nc3n(Cc3cccs3)c2=O)cc1 | inactive |  |
| COc1ccccc1/C=C/C=N/N1CCN(Cc2ccc(Cl)cc2)CC1 | 14.1 µM (active) |  |
| C[N+](C)(C)/N=C\c1ccc(O)c(O)c1 |  | -21.1% [at 11.4 µM] |
| O=c1c(-c2ccc(F)cc2)nc2cnc(Nc3ccccc3)nc2n1Cc1cccs1 | inactive |  |
| O=C1CC(c2ccccc2)Cc2nc(N3CCc4ccccc4C3)ncc21 (stereo unspecified) |  | 2.14% [at 2.29 µM] |
| CC(C)NCCOCCSc1ccc(Cl)cc1 | inactive |  |
| FC(F)(F)c1cnc(N2CCC(=NOCc3ccc(Cl)cc3)CC2)c(Cl)c1 | inactive |  |
| CNc1ncnc2c1ncn2[C@@H]1O[C@@H](CO)[C@H](O)[C@@H]1O | inactive |  |
| COCCn1c(=O)c(-c2ccccc2)nc2cncnc21 | inactive |  |
| COc1ccc(C2C(C#N)=C(N)OC3=C2C(=O)CC(C)(C)C3)c([N+](=O)[O-])c1OC (stereo unspecified) | 5.01 µM (active) |  |
| COc1ccc(-c2noc(CCCC(=O)NCCc3ccccc3)n2)cc1OC | 11.2 µM (active) |  |
| CC(/C=N/NC(=O)c1cccc([N+](=O)[O-])c1)=C\c1ccccc1 | inactive |  |
| CC(C)Cc1nc(N2CCN(C(=O)c3ccccc3)CC2)c(C#N)c2c1CCC2 | inactive |  |
| CC1(C)Cc2c(sc3c2C(=O)N(c2ccccc2)C2=NCCN23)CS1 | inactive |  |
| Cc1c(NC(=O)C(C)N2C(=O)c3ccccc3C2=O)c(=O)n(-c2ccccc2)n1C (stereo unspecified) | inactive |  |
| CC(=O)N1CCC2(CC1)CN(C(=O)Nc1cccc(C#N)c1)C2 | inactive |  |
| COc1ccc(S(=O)(=O)Nc2cccc(Cl)c2)cc1OC | 6.31 µM (active) |  |
| CCCNC(=O)OC[C@@H]1O[C@H](CCO/N=C2\c3cc(OC)ccc3O[C@H](c3cccc(OC)c3)[C@H]2O)C=C[C@@H]1Oc1ccc(OC)cc1 | 5.01 µM (active) |  |
| CCOc1ccc(NC2=NCC(=O)N2Cc2cccs2)cc1 | 17.8 µM (active) |  |
| CCOc1ccc(-c2nnc3n2N=C(c2ccc(OC)cc2)CS3)cc1 | 15.8 µM (active) |  |
| CCCn1c(-c2cccs2)nc2nc3ccccc3nc21 | 10 µM (active) |  |
| CCOc1ccccc1Oc1coc2cc(OC)ccc2c1=O | inactive |  |
| Cc1noc(C)c1-c1nccc(NCc2cccs2)n1 | 15.8 µM (active) |  |
| CO[C@H]1C[C@@H]2C[C@H](O)C[C@@H](CC(=O)O[C@@H](/C=C\CC(C)C)C[C@@H]3CC[C@H](C)[C@@H](C1)O3)O2 |  | -7.29% [at 11.4 µM] |
